Measured values published in article PMC11062922 (Nature Chemical Biology, 2023).
Read-outs that look alike come from different tables or passages of the source.

Tests used:
LATS1 = conditions: read-out: apparent Kd, n = 1
MAP2K2 = conditions: read-out: apparent Kd, n = 1
[1] = compound concentrations:100 nM and 1000 nM (sheet 'Lestaurtinib' of Supplementary Table 1),run:Lestaurtinib_02624_R1,Plate:MR020
[2] = compound concentrations:100 nM and 1000 nM (sheet 'Lestaurtinib' of Supplementary Table 1),run:Lestaurtinib_02624_R2,Plate:MR020
[3] = compound concentrations:100 nM and 1000 nM (sheet 'Lestaurtinib' of Supplementary Table 1),run:Lestaurtinib_02624_R3,Plate:MR020
[4] = compound concentrations:100 nM and 1000 nM (sheet 'Lestaurtinib' of Supplementary Table 1),run:Lestaurtinib_02724_R1,Plate:MR021
[5] = compound concentrations:100 nM and 1000 nM (sheet 'Lestaurtinib' of Supplementary Table 1),run:Lestaurtinib_02752_R1,Plate:MR025
[6] = compound concentrations:100 nM and 1000 nM (sheet 'Lestaurtinib' of Supplementary Table 1),run:Lestaurtinib_02752_R2,Plate:MR025

Lestaurtinib gave a potency estimated from few doses (LATS1; [1]) of 0.0258 µM, a potency estimated from few doses (LATS1; [2]) of 0.0409 µM and a potency estimated from few doses (LATS1; [3]) of 0.0389 µM. It also gave a potency estimated from few doses (LATS1; [4]) of 0.0134 µM, a potency estimated from few doses (LATS1; compound concentrations:100 nM and 1000 nM (sheet 'Lestaurtinib' of Supplementary Table 1),run:Lestaurtinib_02724_R3,Plate:MR021) of 0.0132 µM and a potency estimated from few doses (LATS1; compound concentrations:100 nM and 1000 nM (sheet 'Lestaurtinib' of Supplementary Table 1),run:Lestaurtinib_02741_R2,Plate:MR023) of 0.027 µM. It also gave a potency estimated from few doses (LATS1; compound concentrations:100 nM and 1000 nM (sheet 'Lestaurtinib' of Supplementary Table 1),run:Lestaurtinib_02748_R1,Plate:MR024) of 0.0362 µM, a potency estimated from few doses (LATS1; compound concentrations:100 nM and 1000 nM (sheet 'Lestaurtinib' of Supplementary Table 1),run:Lestaurtinib_02748_R3,Plate:MR024) of 0.0564 µM and a potency estimated from few doses (LATS1; [5]) of 0.0273 µM. It also gave a potency estimated from few doses (LATS1; [6]) of 0.0329 µM, a potency estimated from few doses (LATS1; compound concentrations:100 nM and 1000 nM (sheet 'Lestaurtinib' of Supplementary Table 1),run:Lestaurtinib_02752_R3,Plate:MR025) of 0.0523 µM and a potency estimated from few doses (LATS1; compound concentrations:100 nM and 1000 nM (sheet 'Lestaurtinib' of Supplementary Table 1),run:Lestaurtinib_02765_R1,Plate:MR026) of 0.0404 µM. It also gave a potency estimated from few doses (LATS1; compound concentrations:100 nM and 1000 nM (sheet 'Lestaurtinib' of Supplementary Table 1),run:Lestaurtinib_02765_R2,Plate:MR026) of 0.0486 µM, a potency estimated from few doses (LATS1; compound concentrations:100 nM and 1000 nM (sheet 'Lestaurtinib' of Supplementary Table 1),run:Lestaurtinib_02765_R3,Plate:MR026) of 0.0667 µM and a potency estimated from few doses (LATS1; compound concentrations:100 nM and 1000 nM (sheet 'Lestaurtinib' of Supplementary Table 1),run:Lestaurtinib_02768_R1,Plate:MR028) of 0.0317 µM. For the same substance, the potency estimated from few doses (LATS1; compound concentrations:100 nM and 1000 nM (sheet 'Lestaurtinib' of Supplementary Table 1),run:Lestaurtinib_02795_R1,Plate:MR022) was 0.0151 µM, the potency estimated from few doses (LATS1; compound concentrations:100 nM and 1000 nM (sheet 'Lestaurtinib' of Supplementary Table 1),run:Lestaurtinib_02795_R3,Plate:MR022) was 0.0469 µM and the potency estimated from few doses (LATS1; compound concentrations:100 nM and 1000 nM (sheet 'Lestaurtinib' of Supplementary Table 1),run:Lestaurtinib_02802_R1,Plate:MR029) was 0.0386 µM. For the same substance, the potency estimated from few doses (LATS1; compound concentrations:100 nM and 1000 nM (sheet 'Lestaurtinib' of Supplementary Table 1),run:Lestaurtinib_02802_R2,Plate:MR029) was 0.026 µM, the potency estimated from few doses (LATS1; compound concentrations:100 nM and 1000 nM (sheet 'Lestaurtinib' of Supplementary Table 1),run:Lestaurtinib_02896_R1,Plate:MR030) was 0.0151 µM and the potency estimated from few doses (LATS1; compound concentrations:100 nM and 1000 nM (sheet 'Lestaurtinib' of Supplementary Table 1),run:Lestaurtinib_02896_R2,Plate:MR030) was 0.0279 µM. The potency estimated from few doses (LATS1; compound concentrations:100 nM and 1000 nM (sheet 'Lestaurtinib' of Supplementary Table 1),run:Lestaurtinib_03172_R1,Plate:MR031) was 0.0409 µM, the potency estimated from few doses (LATS1; compound concentrations:100 nM and 1000 nM (sheet 'Lestaurtinib' of Supplementary Table 1),run:Lestaurtinib_03172_R2,Plate:MR031) was 0.0327 µM and the potency estimated from few doses (LATS1; compound concentrations:100 nM and 1000 nM (sheet 'Lestaurtinib' of Supplementary Table 1),run:Lestaurtinib_03172_R3,Plate:MR031) was 0.0301 µM. For the same substance, the potency estimated from few doses (LATS1; compound concentrations:100 nM and 1000 nM (sheet 'Lestaurtinib' of Supplementary Table 1),run:Lestaurtinib_03252_R1,Plate:MR032) was 0.0411 µM, the potency estimated from few doses (LATS1; compound concentrations:100 nM and 1000 nM (sheet 'Lestaurtinib' of Supplementary Table 1),run:Lestaurtinib_03260_R2,Plate:MR033) was 0.066 µM and the potency estimated from few doses (LATS1; compound concentrations:100 nM and 1000 nM (sheet 'Lestaurtinib' of Supplementary Table 1),run:Lestaurtinib_03260_R3,Plate:MR033) was 0.0578 µM. The potency estimated from few doses (MAP2K2; compound concentrations:100 nM and 1000 nM (sheet 'Lestaurtinib' of Supplementary Table 1),run:Lestaurtinib_02339_R1,Plate:MR001) was 1.93 µM, the potency estimated from few doses (MAP2K2; compound concentrations:100 nM and 1000 nM (sheet 'Lestaurtinib' of Supplementary Table 1),run:Lestaurtinib_02339_R2,Plate:MR001) was 0.822 µM and the potency estimated from few doses (MAP2K2; compound concentrations:100 nM and 1000 nM (sheet 'Lestaurtinib' of Supplementary Table 1),run:Lestaurtinib_02339_R3,Plate:MR001) was 0.836 µM. The potency estimated from few doses (MAP2K2; compound concentrations:100 nM and 1000 nM (sheet 'Lestaurtinib' of Supplementary Table 1),run:Lestaurtinib_02364_R1,Plate:MR002) was 1.21 µM, the potency estimated from few doses (MAP2K2; compound concentrations:100 nM and 1000 nM (sheet 'Lestaurtinib' of Supplementary Table 1),run:Lestaurtinib_02364_R2,Plate:MR002) was 1.67 µM and the potency estimated from few doses (MAP2K2; compound concentrations:100 nM and 1000 nM (sheet 'Lestaurtinib' of Supplementary Table 1),run:Lestaurtinib_02367_R1,Plate:MR003) was 0.557 µM. For the same substance, the potency estimated from few doses (MAP2K2; compound concentrations:100 nM and 1000 nM (sheet 'Lestaurtinib' of Supplementary Table 1),run:Lestaurtinib_02367_R2,Plate:MR003) was 0.665 µM, the potency estimated from few doses (MAP2K2; compound concentrations:100 nM and 1000 nM (sheet 'Lestaurtinib' of Supplementary Table 1),run:Lestaurtinib_02367_R3,Plate:MR003) was 2.22 µM and the potency estimated from few doses (MAP2K2; compound concentrations:100 nM and 1000 nM (sheet 'Lestaurtinib' of Supplementary Table 1),run:Lestaurtinib_02407_R1,Plate:MR005) was 0.0963 µM. The potency estimated from few doses (MAP2K2; compound concentrations:100 nM and 1000 nM (sheet 'Lestaurtinib' of Supplementary Table 1),run:Lestaurtinib_02407_R2,Plate:MR005) was 0.143 µM, the potency estimated from few doses (MAP2K2; compound concentrations:100 nM and 1000 nM (sheet 'Lestaurtinib' of Supplementary Table 1),run:Lestaurtinib_02407_R3,Plate:MR005) was 0.794 µM and the potency estimated from few doses (MAP2K2; compound concentrations:100 nM and 1000 nM (sheet 'Lestaurtinib' of Supplementary Table 1),run:Lestaurtinib_02422_R3,Plate:MR006) was 1.8 µM. The potency estimated from few doses (MAP2K2; compound concentrations:100 nM and 1000 nM (sheet 'Lestaurtinib' of Supplementary Table 1),run:Lestaurtinib_02437_R1,Plate:MR007) was 0.159 µM, the potency estimated from few doses (MAP2K2; compound concentrations:100 nM and 1000 nM (sheet 'Lestaurtinib' of Supplementary Table 1),run:Lestaurtinib_02437_R2,Plate:MR007) was 1.37 µM and the potency estimated from few doses (MAP2K2; compound concentrations:100 nM and 1000 nM (sheet 'Lestaurtinib' of Supplementary Table 1),run:Lestaurtinib_02437_R3,Plate:MR007) was 0.0989 µM. It also gave a potency estimated from few doses (MAP2K2; compound concentrations:100 nM and 1000 nM (sheet 'Lestaurtinib' of Supplementary Table 1),run:Lestaurtinib_02438_R1,Plate:MR008) of 1.8 µM, a potency estimated from few doses (MAP2K2; compound concentrations:100 nM and 1000 nM (sheet 'Lestaurtinib' of Supplementary Table 1),run:Lestaurtinib_02438_R2,Plate:MR008) of 0.876 µM and a potency estimated from few doses (MAP2K2; compound concentrations:100 nM and 1000 nM (sheet 'Lestaurtinib' of Supplementary Table 1),run:Lestaurtinib_02438_R3,Plate:MR008) of 0.745 µM. For the same substance, the potency estimated from few doses (MAP2K2; compound concentrations:100 nM and 1000 nM (sheet 'Lestaurtinib' of Supplementary Table 1),run:Lestaurtinib_02443_R2,Plate:MR009) was 0.782 µM, the potency estimated from few doses (MAP2K2; compound concentrations:100 nM and 1000 nM (sheet 'Lestaurtinib' of Supplementary Table 1),run:Lestaurtinib_02443_R3,Plate:MR009) was 0.924 µM and the potency estimated from few doses (MAP2K2; compound concentrations:100 nM and 1000 nM (sheet 'Lestaurtinib' of Supplementary Table 1),run:Lestaurtinib_02473_R1,Plate:MR010) was 0.838 µM. For the same substance, the potency estimated from few doses (MAP2K2; compound concentrations:100 nM and 1000 nM (sheet 'Lestaurtinib' of Supplementary Table 1),run:Lestaurtinib_02482_R1,Plate:MR011) was 1.4 µM, the potency estimated from few doses (MAP2K2; compound concentrations:100 nM and 1000 nM (sheet 'Lestaurtinib' of Supplementary Table 1),run:Lestaurtinib_02482_R2,Plate:MR011) was 1.36 µM and the potency estimated from few doses (MAP2K2; compound concentrations:100 nM and 1000 nM (sheet 'Lestaurtinib' of Supplementary Table 1),run:Lestaurtinib_02482_R3,Plate:MR011) was 1.3 µM. For the same substance, the potency estimated from few doses (MAP2K2; compound concentrations:100 nM and 1000 nM (sheet 'Lestaurtinib' of Supplementary Table 1),run:Lestaurtinib_02487_R3,Plate:MR012) was 1.3 µM, the potency estimated from few doses (MAP2K2; compound concentrations:100 nM and 1000 nM (sheet 'Lestaurtinib' of Supplementary Table 1),run:Lestaurtinib_02496_R3,Plate:MR013) was 1.43 µM and the potency estimated from few doses (MAP2K2; compound concentrations:100 nM and 1000 nM (sheet 'Lestaurtinib' of Supplementary Table 1),run:Lestaurtinib_02566_R2,Plate:MR014) was 1.24 µM. For the same substance, the potency estimated from few doses (MAP2K2; compound concentrations:100 nM and 1000 nM (sheet 'Lestaurtinib' of Supplementary Table 1),run:Lestaurtinib_02566_R3,Plate:MR014) was 0.835 µM, the potency estimated from few doses (MAP2K2; compound concentrations:100 nM and 1000 nM (sheet 'Lestaurtinib' of Supplementary Table 1),run:Lestaurtinib_02572_R1,Plate:MR015) was 1.37 µM and the potency estimated from few doses (MAP2K2; compound concentrations:100 nM and 1000 nM (sheet 'Lestaurtinib' of Supplementary Table 1),run:Lestaurtinib_02577_R1,Plate:MR016) was 1.37 µM. For the same substance, the potency estimated from few doses (MAP2K2; compound concentrations:100 nM and 1000 nM (sheet 'Lestaurtinib' of Supplementary Table 1),run:Lestaurtinib_02577_R2,Plate:MR016) was 0.883 µM, the potency estimated from few doses (MAP2K2; compound concentrations:100 nM and 1000 nM (sheet 'Lestaurtinib' of Supplementary Table 1),run:Lestaurtinib_02577_R3,Plate:MR016) was 0.852 µM and the potency estimated from few doses (MAP2K2; compound concentrations:100 nM and 1000 nM (sheet 'Lestaurtinib' of Supplementary Table 1),run:Lestaurtinib_02584_R3,Plate:MR017) was 1.58 µM. For the same substance, the potency estimated from few doses (MAP2K2; compound concentrations:100 nM and 1000 nM (sheet 'Lestaurtinib' of Supplementary Table 1),run:Lestaurtinib_02601_R1,Plate:MR018) was 0.728 µM, the potency estimated from few doses (MAP2K2; compound concentrations:100 nM and 1000 nM (sheet 'Lestaurtinib' of Supplementary Table 1),run:Lestaurtinib_02606_R1,Plate:MR019) was 0.691 µM and the potency estimated from few doses (MAP2K2; compound concentrations:100 nM and 1000 nM (sheet 'Lestaurtinib' of Supplementary Table 1),run:Lestaurtinib_02606_R3,Plate:MR019) was 1.15 µM. For the same substance, the potency estimated from few doses (MAP2K2; [1]) was 0.976 µM, the potency estimated from few doses (MAP2K2; [2]) was 1.76 µM and the potency estimated from few doses (MAP2K2; [3]) was 1.49 µM. The potency estimated from few doses (MAP2K2; [4]) was 1.32 µM, the potency estimated from few doses (MAP2K2; compound concentrations:100 nM and 1000 nM (sheet 'Lestaurtinib' of Supplementary Table 1),run:Lestaurtinib_02724_R2,Plate:MR021) was 1.51 µM and the potency estimated from few doses (MAP2K2; compound concentrations:100 nM and 1000 nM (sheet 'Lestaurtinib' of Supplementary Table 1),run:Lestaurtinib_02741_R3,Plate:MR023) was 0.875 µM. The potency estimated from few doses (MAP2K2; compound concentrations:100 nM and 1000 nM (sheet 'Lestaurtinib' of Supplementary Table 1),run:Lestaurtinib_02748_R2,Plate:MR024) was 1.49 µM, the potency estimated from few doses (MAP2K2; [5]) was 0.842 µM and the potency estimated from few doses (MAP2K2; [6]) was 0.925 µM.
